Data reported in PubChem BioAssay.
A number with no mark means an inactive call. The rule behind the calls is not given here.

Assay: compounds altering viability of human ES cells (AID 493140);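 note: cells exposed to compounds for four days before counting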
Conditions: human embryonic stem cell survival screen; hits give high values

| SMILES | survival |
| --- | --- |
| CCCc1c(OCCCCc2nn[nH]n2)ccc(C(C)=O)c1O | 110 |
| CN1[C@@H]2CC[C@H]1CC(OC(=O)C(O)c1ccccc1)C2 (stereo partly specified) | 24.7 |
| Cc1cccc(C)c1NC(=O)C(C)N (stereo unspecified) | 11.7 |
| CCC(=O)O[C@]1(C(=O)SCF)[C@H](C)C[C@H]2[C@@H]3C[C@H](F)C4=CC(=O)C=C[C@]4(C)[C@@]3(F)[C@@H](O)C[C@@]21C | 6.58 |
| CNNCc1ccc(C(=O)NC(C)C)cc1 | 6.5 |
| O=C1C(=O)c2ccccc2C(O)=C1C1CCC(c2ccc(Cl)cc2)CC1 (stereo unspecified) | 8.83 |
| COc1cc(C)nc(-n2nc(C)cc2OC)n1 | 33.2 |
| COc1ccc(CC2c3cc(OC)c(OC)cc3CC[N+]2(C)CCC(=O)OCCCCCOC(=O)CC[N+]2(C)CCc3cc(OC)c(OC)cc3C2Cc2ccc(OC)c(OC)c2)cc1OC (stereo unspecified) | 12.4 |
| Nc1ccc(O)c(C(=O)O)c1 | 4.33 |
| COC(=O)C1=C(C)NC(C)=C(C(=O)OC(C)C)C1c1cccc2nonc12 (stereo unspecified) | 16.1 |
| Nc1[nH]c(=O)ncc1F | 2.42 |
| CCc1c(C)[nH]c2c1C(=O)C(CN1CCOCC1)CC2 (stereo unspecified) | 6.5 |
| CC(C)N=C(N)/N=C(\N)Nc1ccc(Cl)cc1 | 3 |
| CCCOc1ccc(C(=O)OCCN(CC)CC)cc1N | 5.92 |
| O=C(O)[C@@H]1[C@H]2C[C@H]3c4[nH]c5ccccc5c4CCN3C[C@@H]2CC[C@@H]1O | 2.42 |
| COc1cc(N)c(Cl)cc1C(=O)NC1CCN(Cc2ccccc2)CC1 | 5.67 |
